Reference: PubChem BioAssay (Tox21)
Records with an inconclusive call do not appear. Calls of active or inactive are those of the source. Calls follow the shape of the dose curve; as a rule, active = well fitted curve in the direction sought with a large enough effect in the repeat runs; inconclusive = weak or mixed curves; inactive = no such curve, though single readings can be large; an effect the other way counts as inactive or inconclusive. Where a SMILES comes first, the peptide text is derived from it. [ ]: non-standard residue; d: D form. pGlu = O=C1CC[C@@H](C(=O)O)N1

Legend:
[1] = A CellTox Green Cytotoxicity Assay to monitor cytotoxicity in HEK293 cells - 40 hour (AID 1224871); also: nearly all actives have a fitted effect of over 45% in size
In short: (§1)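 Homogeneous no-lysis format: HEK293 cell suspension mixed with CellTox Green reagent, seeded, incubated 5 h at 37 C/5% CO2, then dosed by pintool with compound in DMSO.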

[2] = qHTS RealTime-Glo MT Cell Viability Assay in HEK293 cells - 16 hour (AID 1224872); also: top concentration of the series differs between compounds; nearly all actives have a fitted effect of over 50% in size
In short: (§2)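 Assay medium contained NanoLuc luciferase plus cell-permeant prosubstrate, added with HEK293 cells at 600 cells/well. After 5 h at 37 C/5% CO2 compounds were added; plates stayed at 37 C for 40 h with serial luminescence reads.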

[3] = qHTS RealTime-Glo MT Cell Viability Assay in HepG2 cells - 8 hour (AID 1224873); also: nearly all actives have a fitted effect of over 55% in size
In short: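 HepG2 cells mixed with RealTime-Glo MT reagents (NanoLuc plus cell-permeant prosubstrate) were seeded at 600 cells/well, incubated 5 h at 37 C/5% CO2, then pinned with compounds in DMSO; nonlytic luminescence tracked viability during 40 h treatment.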

[4] = qHTS RealTime-Glo MT Cell Viability Assay in HEK293 cells - 40 hour (AID 1224874); details: RealTime-Glo luminescence; max response: active compounds read low; also: nearly all actives have a fitted effect of over 50% in size
In short: (§3)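 Measured as luminescence from the same continuously cultured HEK293 wells at successive time points (0, 8, 16, 24, 32, 40 h) after compound addition. Reagent present from seeding; dosing at 5 h; incubation 37 C.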

[5] = A CellTox Green Cytotoxicity Assay to monitor cytotoxicity in HEK293 cells - 24 hour (AID 1224875); also: series mostly up to about 77 µM; nearly all actives have a fitted effect of over 45% in size
In short: as §1

[6] = A CellTox Green Cytotoxicity Assay to monitor cytotoxicity in HepG2 cells - 16 hour (AID 1224876); also: nearly all actives have a fitted effect of over 45% in size
In short: (§4)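 Fluorescent DNA-binding dye, 600 HepG2 cells/well, 5 h preincubation then compound in DMSO; same plates read at 0–40 h, 37 C.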

[7] = qHTS RealTime-Glo MT Cell Viability Assay in HepG2 cells - 32 hour (AID 1224877); also: nearly all actives have a fitted effect of over 55% in size
In short: (§5)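 qHTS, HepG2, 600 cells/well, RealTime-Glo (NanoLuc + prosubstrate) added with cells; 5 h preincubation; DMSO compound addition; 37 C; luminescence at 0/8/16/24/32/40 h.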

[8] = A CellTox Green Cytotoxicity Assay to monitor cytotoxicity in HepG2 cells - 40 hour (AID 1224879); also: nearly all actives have a fitted effect of over 40% in size
In short: as §4

[9] = qHTS RealTime-Glo MT Cell Viability Assay in HEK293 cells - 0 hour (AID 1224880); also: top concentration of the series differs between compounds; nearly all actives have a fitted effect of over 45% in size
In short: as §3

[10] = A CellTox Green Cytotoxicity Assay to monitor cytotoxicity in HEK293 cells - 32 hour (AID 1224881); also: nearly all actives have a fitted effect of over 40% in size
In short: as §1

[11] = A CellTox Green Cytotoxicity Assay to monitor cytotoxicity in HepG2 cells - 32 hour (AID 1224883); also: nearly all actives have a fitted effect of over 50% in size
In short: as §4

[12] = A CellTox Green Cytotoxicity Assay to monitor cytotoxicity in HEK293 cells - 8 hour (AID 1224884); also: nearly all actives have a fitted effect of over 35% in size
In short: as §1

[13] = qHTS RealTime-Glo MT Cell Viability Assay in HepG2 cells - 16 hour (AID 1224885); also: nearly all actives have a fitted effect of over 50% in size
In short: as §5

[14] = qHTS RealTime-Glo MT Cell Viability Assay in HEK293 cells - 24 hour (AID 1224886)
In short: as §2

[15] = qHTS RealTime-Glo MT Cell Viability Assay in HEK293 cells - 8 hour (AID 1224887)
In short: as §3

[16] = A CellTox Green Cytotoxicity Assay to monitor cytotoxicity in HEK293 cells - 16 hour (AID 1224888); also: nearly all actives have a fitted effect of over 35% in size
In short: as §1

[17] = qHTS RealTime-Glo MT Cell Viability Assay in HepG2 cells - 0 hour (AID 1224889); also: nearly all actives have a fitted effect of over 50% in size
In short: as §5

[18] = A CellTox Green Cytotoxicity Assay to monitor cytotoxicity in HepG2 cells - 8 hour (AID 1224890); also: nearly all actives have a fitted effect of over 45% in size
In short: as §4

[19] = A CellTox Green Cytotoxicity Assay to monitor cytotoxicity in HepG2 cells - 0 hour (AID 1224882); also: nearly all actives have a fitted effect of over 35% in size
In short: as §4
% is scaled to controls: 0 for no effect and ±100 for the full control effect.

NC(=O)N[C@@H](CCC(=O)O)C(=O)O
inactive: Potency [1] | Potency [2] | outcome [3] | max response [4] 5.25% | outcome [5] | outcome [6] | Potency [7] | Potency [8] | Potency [9] | outcome [10] | Potency [11] | outcome [12] | outcome [13] | Potency [14] | Potency [15] | outcome [16] | Potency [17] | outcome [18]

CN(C)C(=O)Oc1ccc[n+](C)c1
inactive: Potency [1] | Potency [2] | outcome [3] | max response [4] 5.97% | outcome [5] | outcome [6] | Potency [7] | Potency [8] | Potency [9] | outcome [10] | Potency [19] | Potency [11] | outcome [12] | outcome [13] | Potency [14] | Potency [15] | outcome [16]

CCOCC(C)O (centres undefined)
inactive: Potency [1] | Potency [2] | outcome [3] | max response [4] -1.56% | outcome [5] | outcome [6] | Potency [7] | Potency [8] | Potency [9] | outcome [10] | Potency [19] | Potency [11] | outcome [12] | outcome [13] | Potency [14] | Potency [15] | outcome [16] | Potency [17] | outcome [18]

CC(C)=CCC/C(C)=C/C#N
inactive: Potency [1] | Potency [2] | outcome [3] | max response [4] 2.39% | outcome [5] | outcome [6] | Potency [7] | Potency [8] | Potency [9] | outcome [10] | Potency [19] | Potency [11] | outcome [12] | outcome [13] | Potency [14] | Potency [15] | outcome [16] | Potency [17] | outcome [18]

CC(C)(CCC(=O)O)C(=O)O
inactive: Potency [1] | Potency [2] | outcome [3] | max response [4] 0.835% | outcome [5] | outcome [6] | Potency [7] | Potency [8] | Potency [9] | outcome [10] | Potency [19] | Potency [11] | outcome [12] | outcome [13] | Potency [14] | Potency [15] | outcome [16] | Potency [17] | outcome [18]

C[N+](C)(C)CCCCCCCCCC[N+](C)(C)C
inactive: Potency [1] | Potency [2] | outcome [3] | max response [4] 9.07% | outcome [5] | outcome [6] | Potency [7] | Potency [8] | Potency [9] | outcome [10] | Potency [19] | Potency [11] | outcome [12] | outcome [13] | Potency [14] | Potency [15] | outcome [16] | Potency [17] | outcome [18]

CN(C)CCN(C)CCN(C)C
inactive: Potency [1] | Potency [2] | outcome [3] | max response [4] 4.88% | outcome [5] | outcome [6] | Potency [7] | Potency [8] | Potency [9] | outcome [10] | Potency [19] | Potency [11] | outcome [12] | outcome [13] | Potency [14] | Potency [15] | outcome [16] | Potency [17] | outcome [18]

CCNC(=O)[C@@H]1CCCN1C(=O)[C@H](CCCN=C(N)N)NC(=O)[C@H](CC(C)C)NC(=O)CNC(=O)[C@H](Cc1ccc(O)cc1)NC(=O)[C@H](CO)NC(=O)[C@H](Cc1c[nH]c2ccccc12)NC(=O)[C@H](Cc1cnc[nH]1)NC(=O)[C@@H]1CCC(=O)N1 ([pGlu]HWSYGLRP-NHEt)
inactive: Potency [1] | Potency [2] | outcome [3] | max response [4] 7.73% | outcome [5] | outcome [6] | Potency [7] | Potency [8] | Potency [9] | outcome [10] | Potency [19] | Potency [11] | outcome [12] | outcome [13] | Potency [14] | Potency [15] | outcome [16] | Potency [17] | outcome [18]

CCOC(=O)c1ccccc1
inactive: Potency [1] | Potency [2] | outcome [3] | max response [4] -0.292% | outcome [5] | outcome [6] | Potency [7] | Potency [8] | Potency [9] | outcome [10] | Potency [19] | Potency [11] | outcome [12] | outcome [13] | Potency [14] | Potency [15] | outcome [16] | Potency [17] | outcome [18]

CC(C)(N)C#N
inactive: Potency [1] | Potency [2] | outcome [3] | max response [4] -0.492% | outcome [5] | outcome [6] | Potency [7] | Potency [8] | Potency [9] | outcome [10] | Potency [19] | Potency [11] | outcome [12] | outcome [13] | Potency [14] | Potency [15] | outcome [16] | Potency [17] | outcome [18]

COc1cc(-c2ccc(=O)[nH]n2)ccc1OC(F)F
inactive: Potency [1] | Potency [2] | outcome [3] | max response [4] -5.19% | outcome [5] | outcome [6] | Potency [7] | Potency [8] | Potency [9] | outcome [10] | Potency [19] | Potency [11] | outcome [12] | outcome [13] | Potency [14] | Potency [15] | outcome [16] | Potency [17] | outcome [18]

C1CCC2(CCCCO2)OC1
inactive: Potency [1] | Potency [2] | outcome [3] | max response [4] -6.53% | outcome [5] | outcome [6] | Potency [7] | Potency [8] | Potency [9] | outcome [10] | Potency [19] | Potency [11] | outcome [12] | outcome [13] | Potency [14] | Potency [15] | outcome [16] | Potency [17] | outcome [18]

CC1=CC(=O)[C@H]2C[C@@H]1C2(C)C
inactive: Potency [1] | Potency [2] | outcome [3] | max response [4] -1.77% | outcome [5] | outcome [6] | Potency [7] | Potency [8] | Potency [9] | outcome [10] | Potency [19] | Potency [11] | outcome [12] | outcome [13] | Potency [14] | Potency [15] | outcome [16] | Potency [17] | outcome [18]
